Laboratory results published in PubChem BioAssay (NCATS).
Records with an inconclusive call do not appear. Where a call stands in place of a potency, no number is given. Active and inactive are the calls of the source. The call rests on the fitted dose curve.

Key:
[1] = Primary qHTS for inhibitors of SARS-S pseudo-typed particle cell entry (AID 1479145); conditions: outcome: dose series up to 57.1 µM unless noted; further: nearly all actives have a fitted effect of over 45% in size
[2] = Primary qHTS for Huh7 cytotoxicity: counterscreen for inhibitors of MERS-S pseudotyped particle cell entry (AID 1479147); conditions: outcome: dose series up to 57.1 µM unless noted
[3] = Primary qHTS for inhibitors of MERS-S pseudo-typed particle cell entry (AID 1479149); conditions: outcome: dose series up to 57.1 µM unless noted; further: nearly all actives have a fitted effect of over 60% in size
[4] = Primary qHTS for Vero E6 cytotoxicity: counterscreen for inhibitors of SARS-S pseudo-typed particle cell entry (AID 1479150); conditions: outcome: dose series up to 57.1 µM unless noted
[5] = Cytotoxicity counterscreen for inhibitors of SARS-CoV-2 cell entry (AID 1645845); conditions: outcome: dose series up to 57.1 µM unless noted; further: nearly all actives have a fitted effect of over 50% in size
Procedure, shortened: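 48 h compound treatment (after 1 h preincubation), HEK293-ACE2 cells, 37 C/5% CO2; ATP luminescence endpoint; normalized to cell wells and media blanks.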

[6] = Primary qHTS to identify inhibitors of SARS-CoV-2 cell entry (AID 1645846); conditions: SARS-CoV-2 pseudovirus cell entry assay, luminescence; activity change, negative = inhibition: at 57.1 µM (top of the series) unless noted; further: nearly all actives have a fitted effect of over 45% in size
Procedure, shortened: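 Inhibition of spike-mediated entry was scored in human ACE2-transfected Expi293F cells. Particles were MLV-pseudotyped with Wuhan-Hu-1 S carrying a 19-aa C-terminal deletion; signal was luciferase after two days, scaled between spike PP and fusion-protein-free PP.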

Structure (SMILES): C=CC[N@@+]12CC[C@]34c5ccccc5N5/C=C6\C7N(/C=C(\C53)[C@@H](C[C@@H]41)/C(=C/CO)C2)c1ccccc1[C@@]71CC[N@@+]2(CC=C)C/C(=C\CO)[C@@H]6C[C@@H]12 (some centres not stated)
- Potency [1]: inactive
- Potency [2]: inactive
- Potency [3]: inactive
- Potency [4]: inactive
- Potency [5]: inactive

Structure (SMILES): FC(F)OC(Cl)C(F)(F)F (configuration not stated)
- Potency [1]: inactive
- Potency [2]: inactive
- Potency [3]: inactive
- Potency [4]: inactive
- Potency [5]: inactive

Structure (SMILES): COCC1=C(C(=O)OC(C)OC(=O)OC(C)C)N2C(=O)[C@@H](NC(=O)/C(=N/OC)c3csc(N)n3)[C@H]2SC1 (some centres not stated)
- Potency [1]: inactive
- Potency [2]: inactive
- Potency [3]: inactive
- Potency [4]: inactive
- Potency [5]: inactive

Structure (SMILES): N#Cc1cc(-c2n[nH]c(-c3ccncc3)n2)ccn1
- Potency [1]: inactive
- Potency [2]: inactive
- Potency [3]: inactive
- Potency [4]: inactive
- Potency [5]: inactive

Structure (SMILES): OCC(O)COc1ccc(Cl)cc1 (configuration not stated)
- Potency [1]: inactive
- Potency [2]: inactive
- Potency [3]: inactive
- Potency [4]: inactive
- Potency [5]: inactive

Structure (SMILES): NC[C@@H]1O[C@H](O[C@H]2[C@H](O)[C@H](O[C@H]3[C@@H](O)[C@H](N)C[C@H](N)[C@H]3O[C@H]3O[C@H](CN)[C@H](O)[C@H](O)[C@H]3N)O[C@@H]2CO)[C@@H](N)[C@@H](O)[C@@H]1O
- activity change, negative = inhibition [1]: -20.9% [at 5.34 µM] (inactive)
- outcome [2]: inactive [at 5.34 µM]
- activity change, negative = inhibition [3]: 3.6% [at 5.34 µM] (inactive)
- activity change, negative = cytotoxicity [4]: -3.76% [at 5.34 µM] (inactive)
- activity change, negative = cytotoxicity [5]: 2.87% [at 5.25 µM] (inactive)

Structure (SMILES): NC(Cc1cc(I)c(Oc2cc(I)c(O)c(I)c2)c(I)c1)C(=O)O (configuration not stated)
- Potency [1]: inactive
- Potency [2]: inactive
- Potency [3]: inactive
- Potency [4]: inactive
- Potency [5]: inactive

Structure (SMILES): CNC(=O)c1c(I)c(C(=O)NCC(=O)Nc2c(I)c(C(=O)O)c(I)c(C(=O)NCCO)c2I)c(I)c(N(C)C(C)=O)c1I
- Potency [1]: inactive
- Potency [2]: inactive
- Potency [3]: inactive
- Potency [4]: inactive
- Potency [5]: inactive

Structure (SMILES): CCO/N=C(\C(=O)N[C@@H]1C(=O)N2C(C(=O)O)=C(Sc3nc(-c4cc[n+](C)cc4)cs3)CS[C@H]12)c1nsc(NP(=O)(O)O)n1
- Potency [1]: inactive
- Potency [2]: inactive
- Potency [3]: inactive
- Potency [4]: inactive
- Potency [5]: inactive

Structure (SMILES): NCc1ccccc1CC(=O)N[C@@H]1C(=O)N2C(C(=O)O)=C(CSc3nnnn3CC(=O)O)CS[C@H]12
- Potency [1]: inactive
- Potency [2]: inactive
- Potency [3]: inactive
- Potency [4]: inactive
- Potency [5]: inactive

Structure (SMILES): CC(C)OC(=O)CCC/C=C\C[C@@H]1[C@@H](CC[C@@H](O)CCc2ccccc2)[C@H](O)C[C@@H]1O
- activity change, negative = inhibition [1]: -26.3% [at 11.4 µM] (inactive)
- activity change, negative = cytotoxicity [2]: -6.62% [at 11.4 µM] (inactive)
- outcome [3]: inactive [at 11.4 µM]
- activity change, negative = cytotoxicity [4]: 3.55% [at 11.4 µM] (inactive)
- activity change, negative = cytotoxicity [5]: -2.53% [at 11.3 µM] (inactive)

Structure (SMILES): CCC(C)C(NC(=O)C(Cc1ccc(O)cc1)NC(=O)C(NC(=O)C(CCCN=C(N)N)NC(=O)C(N)CC(=O)O)C(C)C)C(=O)NC(Cc1cnc[nH]1)C(=O)N1CCCC1C(=O)NC(Cc1ccccc1)C(=O)O (configuration not stated)
- Potency [1]: inactive
- Potency [2]: inactive
- Potency [3]: inactive
- Potency [4]: inactive
- Potency [5]: inactive

Structure (SMILES): CC1(C)S[C@@H]2[C@H](NC(=O)[C@H](NC(=O)N3CCNC3=O)c3ccccc3)C(=O)N2C1C(=O)O (some centres not stated)
- Potency [1]: inactive
- Potency [2]: inactive
- Potency [3]: inactive
- Potency [4]: inactive
- Potency [5]: inactive

Structure (SMILES): COc1ccc2c(O[C@H]3CC4C(=O)N(C)CCCC/C=C\[C@@H]5C[C@@]5(C(=O)NS(=O)(=O)C5CC5)NC(=O)[C@@H]4C3)cc(-c3nc(C(C)C)cs3)nc2c1C (some centres not stated)
- Potency [1]: inactive
- Potency [2]: inactive
- Potency [3]: inactive
- Potency [4]: inactive
- Potency [5]: inactive

Structure (SMILES): CCOC(=O)COc1ccc2c(C)c(CCN(CC)CC)c(=O)oc2c1
- Potency [1]: inactive
- Potency [2]: inactive
- Potency [3]: inactive
- Potency [4]: inactive
- Potency [5]: inactive

Structure (SMILES): Cn1nnnc1SCC1=C(C(=O)O)N2C(=O)[C@H](NC(=O)C(O)c3ccccc3)C2SC1 (some centres not stated)
- Potency [1]: inactive
- Potency [2]: inactive
- Potency [3]: inactive
- Potency [4]: inactive
- Potency [5]: inactive

Structure (SMILES): O=C(OC1C[C@@H]2CC3C[C@@H](C1)N2CC3=O)c1c[nH]c2ccccc12 (some centres not stated)
- Potency [1]: inactive
- Potency [2]: inactive
- Potency [3]: inactive
- Potency [4]: inactive
- Potency [5]: inactive

Structure (SMILES): CC(C)(CO)C(O)C(=O)NCCCC(=O)O (configuration not stated)
- Potency [1]: inactive
- Potency [2]: inactive
- Potency [3]: inactive
- Potency [4]: inactive
- Potency [5]: inactive

Structure (SMILES): C=C1/C(=C/C=C2\CCC[C@]3(C)[C@@H]([C@H](C)/C=C/C=C/C(O)(CC)CC)CC[C@@H]23)C[C@@H](O)C[C@@H]1O
- Potency [1]: inactive
- Potency [2]: inactive
- Potency [3]: inactive
- Potency [4]: inactive
- Potency [5]: inactive
- activity change, negative = inhibition [6]: -5.54%

Structure (SMILES): O=C(O)c1ccc(NC(=O)[C@H](Cc2ccc(O)cc2)NC(=O)c2ccccc2)cc1
- Potency [1]: inactive
- Potency [2]: inactive
- Potency [3]: inactive
- Potency [4]: inactive
- Potency [5]: inactive
- activity change, negative = inhibition [6]: -10.6%
